# Assay outcomes (PubChem BioAssay)
# In the library only some 0.69% were active in any assay of this set; here they are far more common.
# Vif-APOBEC3G blk = qHTS for Inhibitors of Vif-A3G Interactions: qHTS; DNA dC->dU-editing enzyme APOBEC-3G (Homo sapiens), Q9HC16; HeLa A3G-eYFP + Vif (tagged APOBEC3G with the HIV-1 protein that degrades it), YFP fluorescence, overnight; Potency, µM (titrated, usually from 46.1 µM), inactives show top-dose activity, negative = active, usual class: inhibitors; 410,000 compounds, 0.076% hits; AID 602310, 2012; also: % is scaled to controls: 0 for no effect and ±100 for the full control effect; nearly all actives have a fitted effect of over 60% in size
# Target sequence (Q9HC16 whole entry, looked up): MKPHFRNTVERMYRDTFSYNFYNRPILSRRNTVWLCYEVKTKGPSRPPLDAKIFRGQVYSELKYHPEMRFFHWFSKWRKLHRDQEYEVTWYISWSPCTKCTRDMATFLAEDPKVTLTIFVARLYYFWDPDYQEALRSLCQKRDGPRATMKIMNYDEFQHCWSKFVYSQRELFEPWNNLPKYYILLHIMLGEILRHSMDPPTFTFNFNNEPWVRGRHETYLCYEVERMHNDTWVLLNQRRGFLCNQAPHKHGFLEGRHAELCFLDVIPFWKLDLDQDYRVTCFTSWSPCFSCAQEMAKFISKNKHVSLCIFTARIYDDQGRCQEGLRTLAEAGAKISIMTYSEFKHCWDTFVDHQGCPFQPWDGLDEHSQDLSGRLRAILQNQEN
#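 Read-out is eYFP fluorescence (Ex 488/Em 500-530) from Vif-expressing HeLa A3G-eYFP cells; more signal means A3G escaped Vif-mediated degradation. Cells plated overnight, compound pinned in, incubated overnight at 37 deg C.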
# FUS suppressor = qHTS for Suppressors of FUS Proteinopathy: Primary screen using FUS-linked yeast assay; Potency, µM (top dose mostly 76.6 µM), most hits filed as activators; 390,000 compounds, 0.24% hits; S. cerevisiae FUS-expressing, growth rescue, OD600, 24 h;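 also: plate controls were DMSO vehicle for no effect and reference control for full effect; nearly all actives have a fitted effect of over 55% in size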
#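 Cultures pregrown in 2.5% raffinose medium are shifted to minimal medium containing 2% galactose to express toxic FUS. Compounds are tested at several concentrations. After 24hr at 30C, growth is quantified at 600 nm absorbance.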
# Vif-A3F inh = qHTS for Inhibitors of Vif-A3F Interactions: qHTS | 390,000 compounds, 0.2% hits | HeLa A3F-eYFP + Vif (tagged APOBEC3F with the HIV-1 protein that degrades it), YFP fluorescence increase | Potency, µM (series often up to 46.1 µM), inactives show at the highest dose activity, negative = active; also: % of control where 0% means no effect; nearly all actives have a fitted effect of over 65% in size
#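 HeLa cells stably expressing Vif plus C-terminally eYFP-tagged A3F were seeded, incubated overnight at 37 deg C, dosed with compound, incubated overnight again at 37 deg C. Yellow fluorescence (Ex 488/Em 500-530) reported blocked Vif-mediated A3F-eYFP degradation.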
# Glioma ERSR ind = qHTS for Inducers of the Endoplasmic Reticulum Stress Response (ERSR) in Human Glioma: qHTS; U87-MG GRP78 promoter luciferase reporter, 16 h; AID 602332, 2012; Potency, µM, for the others: at the top dose activation, actives largely listed as activators; 420,000 compounds, 0.02% hits; also: series mostly up to about 76 µM; % of control where 0% means no effect; nearly all actives have a fitted effect of over 35% in size
#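 Stably transfected U87-MG glioma cells carrying a GRP78-based luciferase sensor; 16 h compound incubation. Luminescence end-point read 10 min after Bright-Glo addition at room temperature.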
# Abeta rescue = qHTS for compounds that reverse cellular toxicity of Amyloid beta (A-beta) peptide in yeast: Primary Screen. yeast expressing A-beta42, growth rescue, OD600, 48 h; response scale: 0% DMSO, 100% iron-clioquinol control. Potency, µM (doses to about 46.1 µM), most hits filed as activators. 410,000 compounds, 0.063% hits. AID 1347071, 2019; also: nearly all actives have a fitted effect of over 55% in size
#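 Growth rescue measured by 600 nm absorbance after 48 h yeast culture at 30 C with compound. Values normalized between DMSO and an equimolar ferric chloride plus clioquinol control.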
# PINK1 expr mod = A Quantitative High throughput Screen to Identify Chemical Modulators of PINK1 Expression. PINK1 immunofluorescence, high-content cytometry, 24 h. Potency, µM (highest dose often 76.6 µM), for the others: top-dose activation (PINK1 increase), hits mostly activators. 410,000 compounds, 0.2% hits. AID 624263, 2012; active = well fitted activation curve with a large enough effect; inconclusive = small, poorly fitted or top-dose-only effect; cell line not stated here; also: % of control where 0% means no effect; nearly all actives have a fitted effect of over 65% in size
#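 PINK1 protein, normally rapidly degraded, was detected by immunofluorescence after 24 hour compound treatment of a stable cell line. Titration data (5 concentrations) came from laser-scanning cytometry, with CCCP-treated wells as controls.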
# Starred values were filed as active, the others as inactive; i = inactive; u = inconclusive; x = not tested or not shown; [ ] = remark or other dose. Unless noted, calls follow the shape of the dose curve; as a rule, active = well fitted curve in the direction sought with a large enough effect; inconclusive = small, poorly fitted or top-dose-only effect, or another doubt; inactive = no such curve, though single readings can be large; an effect the other way counts as inactive or inconclusive. Potency is read from the fitted curve at half-maximal effect.
SMILES,Vif-APOBEC3G blk,FUS suppressor,Vif-A3F inh,Glioma ERSR ind,Abeta rescue,PINK1 expr mod
CCCCN(C(=O)c1oc2ccc(OCC)cc2c1C)c1c(N)n(CCCC)c(=O)[nH]c1=O,-19%,x,2%,-3%,i,11%
Cc1cccc(NC(=O)c2cc(=O)n(Cc3ccccc3)c(=O)[nH]2)c1,4%,i,16%,-1%,i,2%
CC(C)(C)n1ncc2c(=O)n(Cc3cccc(Cl)c3Cl)cnc21,2%,x,x,-3%,x,x
CCN1/C(=C/c2cc[n+](CCCS(=O)(=O)[O-])c3ccccc23)Sc2ccccc21,u,i,u,-2%,i,0%
O=C(c1ccccc1)c1c2c(cc3sc4ccccc4[n+]13)-c1cccc3cccc-2c13,6.3µM*,u,u,-2%,i,u
COc1ccc(-c2ccc3c(c2)S(=O)(=O)c2cccc(C(=O)NCCOc4ccccc4)c2C3=O)cc1OC,11µM*,i,u,-4%,i,35µM*
Cc1cc(C)nc(S[C@@H]2C[C@@H](C(=O)N3CCCN(C)CC3)N(Cc3cc(F)ccc3F)C2)n1,x,x,x,-5%,x,2%
c1ccc2c(N3CCCCCC3)nc(CN3CCCCC3c3nccs3)nc2c1 (stereo not given),x,x,x,-5%,x,2%
CC(=O)Nc1cc(C(=O)N2CC3(C)CC2CC(C)(C)C3)cc2ncn(CCc3ccccn3)c12 (stereo not given),x,x,x,-5%,x,0%
O=C(Nc1ccc(Cl)cn1)c1cccc(S(=O)(=O)N2CCCCCC2)c1,20µM*,i,0%,-5%,i,-1%
COc1ccc(N2C(=O)c3ccccc3NC2c2ccc(OC)c(CSc3ccccn3)c2)cc1 (stereo not given),-8%,i,1%,3%,i,10µM*
O=S(=O)(Nc1nc2ccccc2nc1Cl)c1ccc(F)cc1,-10%,i,0%,-3%,u,1%
COc1ccc(OC)c(N(CC(=O)N2CCN(c3cc(Cl)ccc3C)CC2)S(C)(=O)=O)c1,2%,28µM*,-3%,-2%,i,1%[38.3 µM]
O=[N+]([O-])c1ccc(N=Nc2c(O)[nH]c3ccc(F)cc23)cc1,-27%,i,u,u,i,1%
COc1cccc(CN(C)C(=O)c2cnn(-c3nccc(-c4ccc5c(c4)OCO5)n3)c2C)c1,x,x,x,0%,x,0%
COc1cc(-c2nnc(SCC(=O)Oc3ccccc3Cl)o2)cc(OC)c1OC,2%,i,4%,22µM*,u,1%
COCc1cc(N2CCOCC2)nc(SCc2ccc(Cl)cc2)n1,-6%,i,0%,-4%,10µM*,2%
CC(C)(C)OC(=O)CNC(=O)c1[nH]cnc1C(=O)NC1CCN(C(=O)OC(C)(C)C)CC1,-8%,u,5%,1%,i,2%
O=C(CNc1ccc(C(F)(F)F)cc1)Nc1cccc(S(=O)(=O)N2CCCC2)c1,-1%,i,-3%,-3%,i,4%
O=C1/C(=C/c2c[nH]c3ccccc23)CCC/C1=C\c1c[nH]c2ccccc12,u,i,22µM*,2%,i,6%
O=C(Nc1cc(C(=O)N2CCN(CCO)CC2)c2c(c1)ncn2C1CCCC1)c1ccccc1,x,x,x,-3%,x,1%
Cc1ccc(CN2C[C@H](Sc3ccccn3)C[C@H]2C(=O)Nc2ccc3sc(C)nc3c2)c(C)c1,x,x,x,-4%,x,0%
CCOC(=O)c1cc2c(=O)n3ccccc3nc2n(Cc2ccco2)c1=NC(=O)c1cccnc1,1%,32µM*,7%,-2%,i,0%
